From PubChem BioAssay AID624453 (National Center for Advancing Translational Sciences (NCATS), 2012) come the findings set out here.

Activity calls are given as the source filed them. Calls follow the shape of the dose curve; as a rule, active = well fitted curve in the direction sought with a large enough effect; inactive = no such curve, though single readings can be large or run the other way.

D(2) dopamine receptor (Homo sapiens), sequence (P14416 whole entry, looked up): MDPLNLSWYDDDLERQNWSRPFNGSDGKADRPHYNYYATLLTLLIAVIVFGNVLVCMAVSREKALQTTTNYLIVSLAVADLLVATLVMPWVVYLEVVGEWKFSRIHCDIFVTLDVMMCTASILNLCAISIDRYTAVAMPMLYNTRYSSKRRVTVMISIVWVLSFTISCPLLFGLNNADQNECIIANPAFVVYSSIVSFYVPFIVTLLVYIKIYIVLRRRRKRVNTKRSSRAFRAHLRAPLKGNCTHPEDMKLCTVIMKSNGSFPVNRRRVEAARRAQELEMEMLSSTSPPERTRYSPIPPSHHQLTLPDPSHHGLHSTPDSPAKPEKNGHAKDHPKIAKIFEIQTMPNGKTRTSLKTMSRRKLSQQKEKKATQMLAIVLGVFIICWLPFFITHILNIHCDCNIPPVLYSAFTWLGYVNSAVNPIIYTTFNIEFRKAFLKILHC

For this experiment, the target named is D(2) dopamine receptor (Homo sapiens) (UniProt P14416). The experiment is described as follows: HTS Assay for Allosteric Antagonists of the Human D2 Dopamine Receptor: Hit Validation in primary assay. The settings on record: HEK293 TREx D2, calcium flux, dopamine EC80 antagonism; series mostly up to 41.8 µM. From the text:
Dopamine receptors (DARs) are involved in the etiology and/or therapy of a number of neuropsychiatric and endocrine disorders. For instance, all receptor-based antiparkinsonian drugs work via stimulating the D2 DAR subtype whereas all FDA-approved antipsychotic agents are antagonists of this receptor. […] There are three different types of allosteric modulators that we are seeking, two of which will stimulate or augment receptor signaling, allosteric agonists and potentiators, while the third, allosteric antagonists, will attenuate receptor signaling. The present primary screening assay measures compound antagonism after an EC80 addition of dopamine by tracking calcium flux in a […], inducible Hek293 Trex D2 cell line. NIH Chemical Genomics Center [NCGC] NIH Molecular Libraries Probe Centers Network [MLPCN] MLPCN Grant: NS064831 Assay Submitter (PI): David Sibley
Freshly passaged cells are plated in 1536 well black, clear bottom plates at a density of 4000 cells/well in 3 ul of complete media containing 1x tetracycline inducer. After an overnight incubation at 30 C in 5% CO2, cells are loaded with 2 ul of the no wash Calcium Assay Kit (ABD Bioquest) and incubated at room temperature for 30 to 90 minutes before it's read.
In general terms: Calcium assays in cells follow changes in intracellular calcium, usually with a dye or a luminescent sensor.
With `C[C@]12CCC3c4ccc(OS(=O)(=O)O)cc4CCC3C1CCC2=O` (some centres not stated), the outcome was inactive.

Take `CC(CCC(=O)O)C1CCC2C3CC[C@H]4CC(O)CC[C@@]4(C)C3CC[C@@]12C` (some centres not stated): the result was inactive.

With `COc1cc(OC)c2ccc(=O)oc2c1`, the result was inactive.

Take `CCCCNc1ccc(C(=O)OCCN(C)C)cc1`: the outcome was inactive.

Regarding `CC(=O)OC1CC2C(C)(C)C(O)CC(O)[C@@]2(C)C2CC[C@@]3(C)C(=CC(=O)OC3c3ccoc3)[C@]12C` (some centres not stated), the outcome was inactive.

Regarding `O=C(OCc1ccccc1)c1ccccc1`, the result was inactive.

On to `COc1ccc2cc3[n+](cc2c1OC)CCc1cc2c(cc1-3)OCO2`, for which the result was inactive.

Regarding `CC1=CC(=O)c2ccccc2C1=O`, the outcome was inactive.

On to `CC(C)(C)NCC(O)c1cc(O)cc(O)c1` (configuration not stated), for which the result was inactive.

Turning to `CCCCCCCCCCCC1=C(O)C(=O)C=C(O)C1=O`, the outcome was inactive.

Consider `NS(=O)(=O)c1cc(C2(O)NC(=O)c3ccccc32)ccc1Cl` (configuration not stated), for which the outcome was inactive.

As to `COc1ccc(-c2c(O)c3c(OC)c4c(cc3oc2=O)OC(C)(C)C=C4)cc1`, the result was inactive.

Regarding `O=C(O)c1cc(=O)c2ccccc2[nH]1`, the result was inactive.

For `CC(C)c1c(O)ccc2c1CCC1[C@@](C)(C=O)CCC[C@@]21C` (some centres not stated), the outcome was inactive.

As to `NCC1O[C@@H](OC2C(N)C[C@H](N)[C@@H](O[C@H]3OC(CO)C(O)C(N)C3O)C2O)C(N)C(O)C1O` (some centres not stated), the outcome was inactive.

For the compound `Cc1cc(C)nc(NS(=O)(=O)c2ccc(N)cc2)n1`, the result was inactive.

Consider `CC1OC(OC2C(CO)OC(OC3C(CO)OC(O)C(O)C3O)C(O)C2O)C(O)C(O)C1NC1C=C(CO)C(O)C(O)C1O` (configuration not stated), for which the result was inactive.
